Activity calls are given as the source filed them. The calls were made as follows: active = hit-call score of the fitted dose curve at least 0.9, where 1 is the maximum; inactive = score below 0.9.
Experiments:
[1] = read-out: Vascular endothelial growth factor receptor 2 (Homo sapiens) (UniProt P35968); assay: BSK_4H_VEGFRII: BioMAP Diversity Plus: 4H Assay for Vascular endothelial growth factor receptor 2 (VEGFR2) Biomarker Activity (AID 2283031); conditions: primary human endothelial cells (HUVEC); actives raise or lower the signal
Summary of the method: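 ELISA read-out of VEGFRII in primary human umbilical vein endothelium, taken 24 h after chemical treatment. Responses are expressed relative to DMSO, with bidirectional fitting.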

[2] = read-out: Human Leukocyte Antigen - DR isotype (HLADR), HLA-DRA (gene 3122); assay: BSK_BE3C_HLADR: BioMAP Diversity Plus: BE3C Assay for Human Leukocyte Antigen - DR isotype (HLADR) Biomarker Activity (AID 2283032); conditions: primary human bronchial epithelial cells; actives raise or lower the signal
Summary of the method: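 Human primary bronchial epithelial cells (BE3C system) exposed to compound for 24 hours; cell-surface HLA-DR measured by ELISA, fitted bidirectionally relative to DMSO. Total protein by SRB in parallel cultures tracked cytotoxicity.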

[3] = read-out: Vascular cell adhesion molecule 1 (VCAM1), VCAM1 (gene 7412); assay: BSK_4H_VCAM1: BioMAP Diversity Plus: 4H Assay for Vascular cell adhesion molecule 1 (VCAM1) Biomarker Activity (AID 2283033); conditions: primary human endothelial cells (HUVEC); actives raise or lower the signal
Summary of the method: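 Primary human umbilical vein endothelial cells, 4H stimulation system, treated for 24 h; cell-surface VCAM-1 quantified by ELISA. Bidirectional fitting against DMSO; cytotoxicity tracked by SRB total-protein staining in parallel cultures.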

[4] = read-out: Interferon-gamma inducible Protein 10 (IP10), CXCL10 (gene 3627); assay: BSK_BE3C_IP10: BioMAP Diversity Plus: BE3C Assay for Interferon-gamma inducible Protein 10 (IP10) Biomarker Activity (AID 2283034); conditions: primary human bronchial epithelial cells; actives raise or lower the signal
Summary of the method: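 Primary human bronchial epithelial cells, with IP-10 measured by ELISA 24 hours after chemical dosing. Bidirectional fit against DMSO; cytotoxicity checked by SRB total protein staining in parallel cultures.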

[5] = read-out: Monokine induced gamma interferon (MIG), CXCL9 (gene 4283); assay: BSK_BE3C_MIG: BioMAP Diversity Plus: BE3C Assay for Monokine induced gamma interferon (MIG) Biomarker Activity (AID 2283035); conditions: primary human bronchial epithelial cells; actives raise or lower the signal;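 also: MIG protein measured by ELISA in BE3C cultures after 24 h of dosing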
Summary of the method: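 ELISA read-out of MIG in human lung bronchial epithelial primary cultures, 24 h post-dosing. Bidirectional curve fit vs DMSO baseline.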

[6] = read-out: Transforming growth factor beta 1 (TGFb1), TGFB1 (gene 7040); assay: BSK_BE3C_TGFb1: BioMAP Diversity Plus: BE3C Assay for Transforming growth factor beta 1 (TGFb1) Biomarker Activity (AID 2283036); conditions: primary human bronchial epithelial cells; actives raise or lower the signal
Summary of the method: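 Primary human bronchial epithelial cells dosed with chemical; TGF-b1 measured by ELISA 24 h after dosing. Bidirectional curve fitting against DMSO negative control; SRB total-protein staining in parallel cultures gauged cytotoxicity.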

[7] = read-out: Plasminogen activator inhibitor-1 (PAI1), SERPINE1 (gene 5054); assay: BSK_BE3C_PAI1: BioMAP Diversity Plus: BE3C Assay for Plasminogen activator inhibitor-1 (PAI1) Biomarker Activity (AID 2283037); conditions: primary human bronchial epithelial cells; actives raise or lower the signal
Summary of the method: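 Primary human bronchial epithelial cells (BE3C system) exposed 24 h; PAI-1 quantified by ELISA. Parallel sulforhodamine B staining of total protein flags cytotoxicity. Bidirectional fit versus DMSO.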

[8] = read-out: urokinase plasminogen activator (uPA), PLAU (gene 5328); assay: BSK_BE3C_uPA: BioMAP Diversity Plus: BE3C Assay for urokinase plasminogen activator (uPA) Biomarker Activity (AID 2283038); conditions: primary human bronchial epithelial cells; actives raise or lower the signal;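 also: uPA protein level quantified by ELISA in cell cultures; uPA read one day after compound addition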
Summary of the method: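 Bronchial epithelial cells (human, primary); chemical 24 h; uPA by ELISA; bidirectional fit vs DMSO. SRB (0.1%, after 10% TCA fixation, 560 nm) in parallel cultures for cytotoxicity.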

[9] = read-out: Urokinase-type plasminogen activator receptor (uPAR), PLAUR (gene 5329); assay: BSK_BE3C_uPAR: BioMAP Diversity Plus: BE3C Assay for Urokinase-type plasminogen activator receptor (uPAR) Biomarker Activity (AID 2283039); conditions: primary human bronchial epithelial cells; actives raise or lower the signal;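 also: uPAR protein level measured by ELISA on the cells; cells exposed to compound for one day before measurement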
Summary of the method: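 Primary human bronchial epithelial cells dosed for 24 h; uPAR quantified by ELISA with bidirectional fitting against DMSO. Overt cytotoxicity assessed in parallel cultures by SRB total-protein staining (0.1% SRB, 560 nm).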

[10] = read-out: Interleukin-6 (IL6), IL6 (gene 3569); assay: BSK_CASM3C_IL6: BioMAP Diversity Plus: CASM3C Assay for Interleukin-6 (IL6) Biomarker Activity for (AID 2283040); conditions: primary human coronary artery smooth muscle cells; actives raise or lower the signal
[11] = read-out: Tissue plasminogen activator (tPA), PLAT (gene 5327); assay: BSK_BE3C_tPA: BioMAP Diversity Plus: BE3C Assay for Tissue plasminogen activator (tPA) Biomarker Activity (AID 2283041); conditions: primary human bronchial epithelial cells; actives raise or lower the signal;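 also: tPA level quantified by ELISA one day after compound addition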
Summary of the method: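 Primary human bronchial epithelial cells in the BE3C system, exposed to compound for 24 h. tPA was quantified by ELISA; DMSO served as baseline, with gain or loss of signal fitted. Cytotoxicity checked in parallel cultures by SRB total-protein staining.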

[12] = read-out: Interleukin-8 (IL8), CXCL8 (gene 3576); assay: BSK_CASM3C_IL8: BioMAP Diversity Plus: CASM3C Assay for Interleukin-8 (IL8) Biomarker Activity (AID 2283042); conditions: primary human coronary artery smooth muscle cells; actives raise or lower the signal;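 also: IL-8 protein level quantified by ELISA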
[13] = read-out: Human Leukocyte Antigen - DR isotype (HLADR), HLA-DRA (gene 3122); assay: BSK_CASM3C_HLADR: BioMAP Diversity Plus: CASM3C Assay for Human Leukocyte Antigen - DR isotype (HLADR) Biomarker Activity (AID 2283043); conditions: primary human coronary artery smooth muscle cells; actives raise or lower the signal;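 also: cell-surface HLA-DR protein level quantified by ELISA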
[14] = read-out: Macrophage colony-stimulating factor (MCSF), CSF1 (gene 1435); assay: BSK_CASM3C_MCSF: BioMAP Diversity Plus: CASM3C Assay for Macrophage colony-stimulating factor (MCSF) Biomarker Activity (AID 2283044); conditions: primary human coronary artery smooth muscle cells; actives raise or lower the signal;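 also: M-CSF protein amount quantified by ELISA after 24 h exposure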
[15] = read-out: Low-density lipoprotein receptor (LDLR), LDLR (gene 3949); assay: BSK_CASM3C_LDLR: BioMAP Diversity Plus: CASM3C Assay for Low-density lipoprotein receptor (LDLR) Biomarker Activity (AID 2283045); conditions: primary human coronary artery smooth muscle cells; actives raise or lower the signal;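 also: LDLR protein level on the cell surface quantified by ELISA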
[16] = read-out: Monocyte Chemoattractant Protein-1 (MCP1), CCL2 (gene 6347); assay: BSK_CASM3C_MCP1: BioMAP Diversity Plus: CASM3C Assay for Monocyte Chemoattractant Protein-1 (MCP1) Biomarker Activity (AID 2283046); conditions: primary human coronary artery smooth muscle cells; actives raise or lower the signal;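 also: MCP-1 level quantified by ELISA 24 h after dosing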
[17] = BSK_CASM3C_Proliferation: Cell Proliferation Assessment in the BioMAP Diversity Plus: CASM3C Assay (AID 2283047); conditions: primary human coronary artery smooth muscle cells;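 also: sulforhodamine B total protein stain as relative cell number at 560 nm; sub-confluent cells exposed 48 h before staining; fitted both ways against DMSO so gain or loss of cell number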
[18] = read-out: Monokine induced gamma interferon (MIG), CXCL9 (gene 4283); assay: BSK_CASM3C_MIG: BioMAP Diversity Plus: CASM3C Assay for Monokine induced gamma interferon (MIG) Biomarker Activity (AID 2283048); conditions: primary human coronary artery smooth muscle cells; actives raise or lower the signal;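 also: MIG protein level measured by ELISA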
[19] = read-out: serum amyloid A (SAA), SAA1 (gene 6288); assay: BSK_CASM3C_SAA: BioMAP Diversity Plus: CASM3C Assay for serum amyloid A (SAA) Biomarker Activity (AID 2283049); conditions: primary human coronary artery smooth muscle cells; actives raise or lower the signal;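 also: SAA protein level quantified by ELISA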
[20] = BSK_CASM3C_SRB: Viability Assessment in the BioMAP Diversity Plus: CASM3C Assay (AID 2283050); conditions: primary human coronary artery smooth muscle cells

Measured: outcome

NCCO
inactive: all assays above

C=CCOC(=O)c1ccccc1C(=O)OCC=C
inactive: all assays above

CC(C)c1ccc(C(=O)N=C(N)N)cc1S(C)(=O)=O
inactive: all assays above

NCC1(Cc2noc(=O)[nH]2)CCCCC1
inactive: all assays above

CCOc1ccc2c(c1)C(C)=CC(C)(C)N2
inactive: all assays above

CCOC(=O)C(C)(C)Oc1ccc(Cl)cc1
inactive: all assays above

From PubChem BioAssay (EPA / NIEHS)
